Test results taken from ChEMBL document CHEMBL2218924, “A broad activity screen in support of a chemogenomic map for kinase signalling research and drug discovery” (Biochem J, 2013).

biological target: PAS domain-containing serine/threonine-protein kinase (Homo sapiens) (UniProt Q96RG2); conditions: at 10 µM
Sequence (Q96RG2 whole entry, the tested form may be a part): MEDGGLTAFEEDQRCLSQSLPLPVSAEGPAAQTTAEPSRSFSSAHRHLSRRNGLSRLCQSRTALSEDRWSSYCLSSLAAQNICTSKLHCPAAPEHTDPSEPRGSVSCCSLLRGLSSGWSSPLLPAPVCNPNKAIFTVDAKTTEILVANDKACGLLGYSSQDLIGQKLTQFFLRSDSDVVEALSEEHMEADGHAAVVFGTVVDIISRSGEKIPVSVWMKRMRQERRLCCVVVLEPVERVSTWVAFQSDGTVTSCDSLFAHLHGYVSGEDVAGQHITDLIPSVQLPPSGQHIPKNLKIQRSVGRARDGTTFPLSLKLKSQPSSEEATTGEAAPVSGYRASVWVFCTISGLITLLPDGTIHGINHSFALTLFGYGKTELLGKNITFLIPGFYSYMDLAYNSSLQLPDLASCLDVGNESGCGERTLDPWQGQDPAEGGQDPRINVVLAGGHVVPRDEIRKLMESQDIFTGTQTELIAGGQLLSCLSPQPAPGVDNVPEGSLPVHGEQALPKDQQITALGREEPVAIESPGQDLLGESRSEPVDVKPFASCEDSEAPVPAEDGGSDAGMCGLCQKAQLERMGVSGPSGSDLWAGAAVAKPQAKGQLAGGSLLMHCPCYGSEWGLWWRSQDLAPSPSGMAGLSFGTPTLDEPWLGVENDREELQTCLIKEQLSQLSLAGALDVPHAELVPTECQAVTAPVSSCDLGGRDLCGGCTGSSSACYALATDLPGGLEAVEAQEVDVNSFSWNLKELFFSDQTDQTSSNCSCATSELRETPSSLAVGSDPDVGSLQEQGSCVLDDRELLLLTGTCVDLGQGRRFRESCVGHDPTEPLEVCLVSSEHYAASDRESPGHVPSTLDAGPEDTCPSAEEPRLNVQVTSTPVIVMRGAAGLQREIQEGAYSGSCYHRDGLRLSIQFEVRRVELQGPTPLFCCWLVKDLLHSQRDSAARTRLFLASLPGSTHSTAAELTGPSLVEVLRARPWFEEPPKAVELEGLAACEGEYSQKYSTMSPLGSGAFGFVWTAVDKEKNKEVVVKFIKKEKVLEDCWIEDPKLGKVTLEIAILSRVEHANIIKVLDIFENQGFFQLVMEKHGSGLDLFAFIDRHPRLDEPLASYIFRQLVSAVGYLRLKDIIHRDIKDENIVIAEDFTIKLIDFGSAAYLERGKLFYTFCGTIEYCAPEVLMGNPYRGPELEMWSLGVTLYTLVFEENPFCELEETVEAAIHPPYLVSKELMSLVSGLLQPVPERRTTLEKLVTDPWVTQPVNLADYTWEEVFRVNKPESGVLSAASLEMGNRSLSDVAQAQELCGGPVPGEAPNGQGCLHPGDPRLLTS

How did the residual activity turn out when `O=[N+]([O-])/C=C/c1ccc2c(c1)OCO2` was run?
Its residual activity is 87%.

How did the residual activity turn out when `COc1cc2ncnc(Nc3ccc(OCc4ccccc4)cc3)c2cc1OC` was run?
Its residual activity is 71%.

For `CC(C)[C@H](CO)Nc1nc(Nc2cccc(Cl)c2)c2ncn(C(C)C)c2n1`, which residual activity is on record?
The residual activity was 116%.

For `C[S+]([O-])c1ccc(-c2nc(-c3ccc(F)cc3)c(-c3ccncc3)[nH]2)cc1` (configuration not stated), which residual activity is on record?
The residual activity was 113%.

Which residual activity does the source give for `COc1ccc2c(c1)/C(=C/c1cnc[nH]1)C(=O)N2` here?
Its residual activity is 81%.

`COC(=O)[C@@]1(O)C[C@H]2O[C@]1(C)n1c3ccccc3c3c4c(c5c6ccccc6n2c5c31)C(=O)NC4` was tested. Which residual activity did it give?
Its residual activity is 4%.

With `c1cc(-c2cnn3cc(-c4ccc(OCCN5CCCCC5)cc4)cnc23)ccn1` as the molecule, how does the residual activity read?
Its residual activity is 57%.

Which residual activity does the source give for `CC(C)(C)c1cc(C=C(C#N)C#N)cc(Br)c1O` here?
The residual activity was 44%.

`CCn1cnc2c(Nc3cccc(Cl)c3)nc(N[C@@H]3CCCC[C@@H]3N)nc21` was tested. Which residual activity did it give?
The residual activity was 69%.

`O=c1[nH]c2ccccc2n1C1CCN(Cc2ccc(-c3nc4cc5[nH]cnc5cc4nc3-c3ccccc3)cc2)CC1` was tested. Which residual activity did it give?
Its residual activity is 42%.

For `O=C1Nc2ccc3ncsc3c2/C1=C/c1c[nH]cn1`, which residual activity is on record?
Its residual activity is 2%.

For `COc1ccc2c(c[n+](C)c3c4cc5c(cc4ccc23)OCO5)c1OC`, which residual activity is on record?
The residual activity was 61%.

biological target: Activated CDC42 kinase 1 (Homo sapiens) (UniProt Q07912); conditions: at 1 µM
Sequence (Q07912 whole entry, looked up): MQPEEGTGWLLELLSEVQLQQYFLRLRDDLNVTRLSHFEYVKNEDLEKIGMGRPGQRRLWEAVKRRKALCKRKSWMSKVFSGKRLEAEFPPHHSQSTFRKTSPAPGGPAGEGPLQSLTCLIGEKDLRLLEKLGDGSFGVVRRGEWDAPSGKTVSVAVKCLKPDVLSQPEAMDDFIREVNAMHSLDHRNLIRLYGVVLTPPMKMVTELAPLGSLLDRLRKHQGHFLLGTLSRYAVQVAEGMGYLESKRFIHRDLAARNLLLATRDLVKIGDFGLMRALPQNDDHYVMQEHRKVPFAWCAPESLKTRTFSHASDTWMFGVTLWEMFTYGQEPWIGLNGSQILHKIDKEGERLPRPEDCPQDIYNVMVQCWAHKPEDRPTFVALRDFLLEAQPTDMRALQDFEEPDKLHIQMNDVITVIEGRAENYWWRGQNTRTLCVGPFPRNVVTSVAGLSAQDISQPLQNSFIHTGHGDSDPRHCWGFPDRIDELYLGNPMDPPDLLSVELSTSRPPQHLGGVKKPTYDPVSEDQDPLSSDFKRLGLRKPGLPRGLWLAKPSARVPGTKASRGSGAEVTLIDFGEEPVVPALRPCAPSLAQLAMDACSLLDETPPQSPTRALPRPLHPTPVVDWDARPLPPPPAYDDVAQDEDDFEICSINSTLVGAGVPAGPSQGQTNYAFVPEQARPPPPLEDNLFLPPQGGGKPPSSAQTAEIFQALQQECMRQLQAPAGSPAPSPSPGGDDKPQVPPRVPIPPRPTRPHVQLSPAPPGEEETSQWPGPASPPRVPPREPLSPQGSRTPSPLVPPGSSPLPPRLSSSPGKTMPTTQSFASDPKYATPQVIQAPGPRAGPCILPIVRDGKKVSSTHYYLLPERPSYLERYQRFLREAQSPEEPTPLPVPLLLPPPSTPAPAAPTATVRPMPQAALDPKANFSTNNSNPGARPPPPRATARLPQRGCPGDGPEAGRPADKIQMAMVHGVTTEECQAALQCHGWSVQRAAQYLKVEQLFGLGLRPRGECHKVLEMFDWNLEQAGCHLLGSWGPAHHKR

For `O=[N+]([O-])/C=C/c1ccc2c(c1)OCO2`, which residual activity is on record?
Its residual activity is 83%.

With `COc1cc2ncnc(Nc3ccc(OCc4ccccc4)cc3)c2cc1OC` as the molecule, how does the residual activity read?
Its residual activity is 22%.

Which residual activity does the source give for `CC(C)[C@H](CO)Nc1nc(Nc2cccc(Cl)c2)c2ncn(C(C)C)c2n1` here?
The residual activity was 45%.

Which residual activity does the source give for `C[S+]([O-])c1ccc(-c2nc(-c3ccc(F)cc3)c(-c3ccncc3)[nH]2)cc1` (configuration not stated) here?
Its residual activity is 93%.

`COC(=O)[C@@]1(O)C[C@H]2O[C@]1(C)n1c3ccccc3c3c4c(c5c6ccccc6n2c5c31)C(=O)NC4` was tested. Which residual activity did it give?
The residual activity was 0%.

With `c1cc(-c2cnn3cc(-c4ccc(OCCN5CCCCC5)cc4)cnc23)ccn1` as the molecule, how does the residual activity read?
Its residual activity is 63%.

`CC(C)(C)c1cc(C=C(C#N)C#N)cc(Br)c1O` was tested. Which residual activity did it give?
The residual activity was 106%.

How did the residual activity turn out when `O=C1NC(=O)c2c1c1c3ccccc3n3c1c1c2c2ccccc2n1C1CCC3O1` was run?
Its residual activity is 8%.

How did the residual activity turn out when `CCn1cnc2c(Nc3cccc(Cl)c3)nc(N[C@@H]3CCCC[C@@H]3N)nc21` was run?
Its residual activity is 34%.

For `O=C1c2ccccc2-c2nc3nnnn3nc21`, which residual activity is on record?
Its residual activity is 109%.

With `COc1cc(OC)c(/C=C2\C(=O)Nc3ccccc32)c(OC)c1` as the molecule, how does the residual activity read?
The residual activity was 71%.

For `O=c1[nH]c2ccccc2n1C1CCN(Cc2ccc(-c3nc4cc5[nH]cnc5cc4nc3-c3ccccc3)cc2)CC1`, which residual activity is on record?
Its residual activity is 98%.

Which residual activity does the source give for `N/C(=N\[N+](=O)[O-])N/N=C\c1ccc(-c2cccc([N+](=O)[O-])c2)o1` here?
Its residual activity is 85%.

With `O=C1Nc2ccc3ncsc3c2/C1=C/c1c[nH]cn1` as the molecule, how does the residual activity read?
The residual activity was 64%.

`COc1ccc2c(c[n+](C)c3c4cc5c(cc4ccc23)OCO5)c1OC` was tested. Which residual activity did it give?
The residual activity was 84%.
